These results are taken from PubChem BioAssay.

SMILES strings stand for the structures. Unmarked numbers belong to inactive results.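 How the source made its calls: active means inhibition over a set limit, the all-compound mean plus 3 SD, in both replicate runs; inconclusive means over that limit in just one replicate run; inactive means at or under that limit in both runs.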

The assay is described as follows: inhibitors of the yeast RAM network, pilot screen, dse1pr::URA3 reporter, 5-FOA selection (AID 869).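 Further: 0% = DMSO wells with no growth and 100% = 10 µM 1-NA-PP1 with full growth; RAM network block rescues cells from 5-FOA so hits raise OD615 growth.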 Particulars: S. cerevisiae dse1pr::URA3 5-FOA growth, OD615, 2 d; at 10 µM; hits give high values; strain carries analog-sensitive mutant Cbk1 kinase.
Usually inhibition stands for the drop in the measured response relative to a control, in per cent. For `Cc1ncc(CO)c2cc(S(=O)(=O)c3ccc(F)cc3)c(=O)oc12`, the inhibition is 0.14%.

On to `CCC(SCC(=O)OC)C(=O)Nc1nnc(C(C)C)s1` (configuration not stated), for which the inhibition is 2.43%.

Take `C=CCOC(=O)C1=C(C)NC(C)=C(C(=O)OCC=C)C1c1ccc(O)cc1`: the inhibition is 0.035%.

`CC(=O)c1ccc(OCC(O)CN2CCOCC2)cc1` (configuration not stated): the inhibition is 2.42%.

On to `CCOc1cc(-c2nc(-c3ccncc3)no2)cc(OCC)c1OCC`, for which the inhibition is 1.08%.

Regarding `O=C1CC(c2cccs2)CC(O)=C1C=NCCN1CCNCC1` (configuration not stated), the inhibition is 0.995%.

Regarding `OC(COc1ccc2ccccc2c1)CN1CCN(c2ccc(F)cc2)CC1` (configuration not stated), the inhibition is 1.09%.

Take `O=C(Nc1ccc(SC(F)F)cc1)C1=COCCO1`: the inhibition is 1.4%.

On to `COc1ccc(NS(=O)(=O)c2ccc3c(c2)oc(=O)n3C)c(OC)c1`, for which the inhibition is 1.07%.

For `COc1ccccc1C1CC(=O)NC(SCC(=O)Nc2ccccc2)=C1C#N` (configuration not stated), the inhibition is 3.57%.

As for `CC(=O)Nc1ccccc1NC(=O)C(F)(F)F`, the inhibition is 1.51%.

Take `CCOC(=O)C1=C(C)S/C(=C\N(C)C)C1=O`: the inhibition is -0.055%.

On to `Cc1ccc(-n2nnc3c(=O)n(CC(=O)NCc4ccco4)cnc32)cc1`, for which the inhibition is 3.36%.

With `O=C(Cn1c(=O)sc2ccccc21)N1CCOCC1`, the inhibition was 0.485%.

For the compound `CCOCCOC(=O)C1=C(C)NC2=C(C(=O)CC(c3cccs3)C2)C1c1ccsc1` (configuration not stated), the inhibition was 2.27%.

As for `CC1CC(C)CN(CCCNC(=O)Cn2ncc3c(=O)oc4ccccc4c32)C1` (configuration not stated), the inhibition is 3.87%.

Consider `CCC(C#CCN1CCCCC1)(CC)OCCC#N`, for which the inhibition is 0.79%.
